For orientation: AC50 means the concentration giving half of the maximal activity seen.

Activity calls are given as the source filed them. How the source made its calls: active means hit-call score of the fitted dose curve at least 0.9, where 1 is the maximum; inactive means score below 0.9.

Data on four compounds can be found in PubChem BioAssay (EPA / NIEHS).

Assay [1] is described as follows: ATG_GLI_CIS: Attagene CIS-FACTORIAL HepG2 Assay for human Zinc Finger Protein GLI1 (AID 2282945). To be noted: HepG2, Attagene cis-factorial reporter mRNA, GLI element; actives raise or lower the signal. An outline of the steps: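 Bidirectional curve fits relative to DMSO, using reporter mRNA levels from RT-PCR plus capillary electrophoresis. Cells were HepG2 transiently carrying cis-regulated reporter constructs, harvested 24 h after dosing.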

The target in assay [2] is Bile acid receptor (Homo sapiens) (UniProt Q96RI1). The experiment in a line: ATG_IR1_CIS: Attagene CIS-FACTORIAL HepG2 Assay for human Nuclear Receptor Subfamily 1 Group H Member 4 (NR1H4), IR1 submotif (AID 2282946). The settings on record: IR1 reporter transcription, actives raise or lower the signal. In outline:
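Cells (human HepG2) carry transiently transfected cis-promoter reporter transcription units. Compounds are incubated 24 h, total RNA is reverse-transcribed and amplified, and labelled fragments are resolved by capillary electrophoresis. Curves use DMSO as baseline.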

A short description of assay [3]: ATG_ISRE_CIS: Attagene CIS-FACTORIAL HepG2 Assay for human Interferon Regulatory Factor 1 (IRF1) binding to an Interferon-Stimulated Response Element (ISRE) (AID 2282948). To be noted: HepG2 ISRE cis-reporter (Attagene), mRNA transcription readout; actives raise or lower the signal. An outline of the steps: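 Transfected HepG2 (multiple reporter transcription units, cis elements) dosed 24 h. RNA → oligo(dT) RT → PCR → 6-FAM primer extension → HpaI → CE. DMSO = negative control/baseline.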

Assay [4] is described as follows: ATG_M_32_CIS: Attagene CIS-FACTORIAL HepG2 Assay for M32 Transcription Factor (Internal Marker) (AID 2282949).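 Further: background control marker of the multiplexed CIS panel rather than a real target.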 The settings on record: HepG2 Attagene cis-factorial M32 reporter, mRNA; actives raise or lower the signal. An outline of the steps:
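Internal background marker read-out: RT-PCR/capillary electrophoresis fluorescence of reporter transcripts from transiently transfected HepG2 cells after 24 h chemical exposure. Activity fitted bidirectionally relative to DMSO negative control.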

Assay [5] can be described thus: ATG_M_06_CIS: Attagene CIS-FACTORIAL HepG2 Assay for M06 Transcription Factor (Internal Marker) (AID 2282950). To be noted: HepG2 Attagene CIS-FACTORIAL M06 internal marker reporter; actives raise or lower the signal. An outline of the steps:
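Measured 24 h post-dosing in transiently transfected HepG2 cells, this internal-marker endpoint reports reporter mRNA via RT-PCR with fluorescent primer extension and capillary electrophoresis. DMSO served as negative control and baseline for bidirectional fitting.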

Assay [6] addresses Hypoxia-inducible factor 1-alpha (Homo sapiens) (UniProt Q16665). The experiment in a line: ATG_HIF1a_CIS: Attagene CIS-FACTORIAL HepG2 Assay for human Hypoxia Inducible Factor 1 (HIF1A) (AID 2282951). To be noted: HepG2 Attagene cis-factorial HIF1a reporter transcription; actives raise or lower the signal. An outline of the steps:
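Transient MRTU transfection of human HepG2 liver cells, 24 h compound treatment, then total RNA isolation, oligo(dT) reverse transcription, PCR amplification, fluorescent labelling and capillary electrophoresis of reporter fragments. Gain or loss relative to DMSO.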

The target in assay [7] is Hepatocyte nuclear factor 6 (Homo sapiens) (UniProt Q9UBC0). Kind of assay: ATG_HNF6_CIS: Attagene CIS-FACTORIAL HepG2 Assay for human Hepatocyte Nuclear Factor 6 (HNF6) (AID 2282952). The settings on record: HepG2 Attagene cis-factorial HNF6 reporter transcription; actives raise or lower the signal. An outline of the steps:
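Transiently transfected HepG2 cells expressing cis-regulated reporter transcription units were exposed to chemical for 24 h in a 24-well format. Reporter transcript abundance was determined by fluorescence capillary electrophoresis.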

The target in assay [8] is Heat shock factor protein 1 (Homo sapiens) (UniProt Q00613). Kind of assay: ATG_HSE_CIS: Attagene CIS-FACTORIAL HepG2 Assay for human Heat Shock Transcription Factor 1 (HSE) (AID 2282953). The settings on record: HepG2 HSE cis-reporter, Attagene RNA transcription; actives raise or lower the signal. In outline:
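Reporter mRNA induction in HepG2 is measured 24 h after dosing, using transiently transfected multiplexed cis-regulated reporter units. Signal comes from capillary electrophoresis of labelled RT-PCR products, with DMSO as negative control.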

A short description of assay [9]: ATG_MRE_CIS: Attagene CIS-FACTORIAL HepG2 Assay for human Metal Responsive Element (MRE) (AID 2282954). To be noted: HepG2 MRE cis-reporter transcription, Attagene multiplex; actives raise or lower the signal. In outline: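 After a 24 h chemical exposure, transiently transfected HepG2 cells yield RNA whose reporter sequences are amplified, FAM-labelled and sized by capillary electrophoresis. Curves are fitted bidirectionally relative to DMSO.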

Assay [10] is described as follows: ATG_PBREM_CIS: Attagene CIS-FACTORIAL HepG2 Assay for human Phenobarbital-responsive Enhancer Module (PBREM) (AID 2282955). To be noted: HepG2 PBREM cis-reporter, Attagene multiplexed transcription; actives raise or lower the signal. An outline of the steps:
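Endogenous transcription factors in human liver HepG2 cells drive a PBREM cis-element reporter, whose transcript level after 24 h treatment is quantified by RT-PCR with capillary electrophoresis; activity fitted in both directions against DMSO.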

For assay [11], the target named is Paired box protein Pax-6 (Homo sapiens) (UniProt P26367). Kind of assay: ATG_Pax6_CIS: Attagene CIS-FACTORIAL HepG2 Assay for human Paired Box 6 (PAX6) (AID 2282956). The settings on record: HepG2 CIS-FACTORIAL PAX6 reporter transcription, RNA readout; actives raise or lower the signal. An outline of the steps: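 Transient MRTU transfection of HepG2 → compound exposure 24 h → TriZol RNA, oligo(dT) RT → PCR, 6-FAM primer extension, HpaI cut → capillary electrophoresis; activity fitted both directions against DMSO.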
Sequence of Paired box protein Pax-6 (Homo sapiens) (P26367 whole entry, looked up): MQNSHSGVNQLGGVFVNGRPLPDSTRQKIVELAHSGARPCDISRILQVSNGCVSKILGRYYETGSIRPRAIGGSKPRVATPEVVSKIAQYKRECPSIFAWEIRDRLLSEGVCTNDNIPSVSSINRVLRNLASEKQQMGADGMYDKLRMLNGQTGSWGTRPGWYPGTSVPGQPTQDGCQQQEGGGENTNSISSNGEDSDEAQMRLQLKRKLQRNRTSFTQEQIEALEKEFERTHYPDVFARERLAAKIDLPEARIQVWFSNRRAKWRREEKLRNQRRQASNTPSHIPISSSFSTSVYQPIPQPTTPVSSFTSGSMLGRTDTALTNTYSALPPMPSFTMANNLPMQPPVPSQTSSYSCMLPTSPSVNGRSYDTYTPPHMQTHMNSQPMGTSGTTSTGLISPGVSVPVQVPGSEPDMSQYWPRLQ

Assay [12] is described as follows: ATG_PXRE_CIS: Attagene CIS-FACTORIAL HepG2 Assay for human Pregnane X Receptor Element (PXRE) (AID 2282957). To be noted: HepG2 Attagene CIS-FACTORIAL PXRE reporter, mRNA; actives raise or lower the signal. In outline:
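Cis-element reporter mRNA in human hepatoma HepG2 cells is measured 24 h post-dosing by RT-PCR, primer-extension labeling and capillary electrophoresis; gain or loss of signal is fitted relative to DMSO.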

Assay [13] is described as follows: ATG_PPRE_CIS: Attagene CIS-FACTORIAL HepG2 Assay for human Peroxisome Proliferator-activated Response Element (PPRE) (AID 2282958). The settings on record: HepG2 PPRE cis-element reporter, Attagene transcription factor profiling; actives raise or lower the signal. In outline: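 HepG2, transient MRTU transfection (cis promoter elements, endogenous TFs). 24 h dosing. RNA → oligo(dT) RT → PCR → 6-FAM primer extension → HpaI digest → CE. Bidirectional fit vs DMSO.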

A short description of assay [14]: ATG_RORE_CIS: Attagene CIS-FACTORIAL HepG2 Assay for human RAR-related Orphan Receptor Element (RORE) (AID 2282959). To be noted: HepG2 Attagene cis-factorial RORE reporter, mRNA; actives raise or lower the signal. An outline of the steps:
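Transient MRTU transfection of human HepG2 liver cells (FuGene 6); 24 h compound exposure; TriZol RNA, oligo(dT) RT, PCR, FAM labeling, HpaI cut, CE fragment analysis. DMSO = negative control/baseline.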

Assay [15] is described as follows: ATG_Sox_CIS: Attagene CIS-FACTORIAL HepG2 Assay for human SRY-box transcription factor (SOX) (AID 2282960). To be noted: HepG2 Attagene cis-factorial SOX reporter, mRNA; actives raise or lower the signal. An outline of the steps: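 Endogenous factor activity in human liver HepG2 cells carrying transfected cis-regulated reporter units. RNA taken 24 h post-dose, reverse-transcribed, PCR-amplified and sized by capillary electrophoresis. Gain or loss of signal fitted relative to DMSO.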

Assay [16] has as its target Transcription factor Sp1 (Homo sapiens) (UniProt P08047). Kind of assay: ATG_Sp1_CIS: Attagene CIS-FACTORIAL HepG2 Assay for human Specificity Protein 1 (Sp1) (AID 2282961). The settings on record: HepG2 Sp1 cis-reporter transcription, actives raise or lower the signal. An outline of the steps: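 Transient MRTU-transfected HepG2, 24 h compound exposure. Total RNA → oligo(dT) RT → PCR of reporter → 6-FAM primer extension → HpaI digest → CE. Endpoint fitted both directions vs DMSO.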

A short description of assay [17]: ATG_SREBP_CIS: Attagene CIS-FACTORIAL HepG2 Assay for human Sterol Regulatory Element Binding (SREBP) (AID 2282962). The settings on record: HepG2 Attagene cis-factorial SREBP reporter, mRNA; actives raise or lower the signal. An outline of the steps: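 Transfected HepG2 (cis-regulated reporter library, endogenous TFs) → compound 24 h → total RNA → oligo(dT) RT → reporter-specific PCR → FAM primer extension, HpaI cut → CE fluorescence. Fit bidirectional vs DMSO.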

For assay [18], the target named is Signal transducer and activator of transcription 3 (Homo sapiens) (UniProt P40763). Kind of assay: ATG_STAT3_CIS: Attagene CIS-FACTORIAL HepG2 Assay for human Signal Transducer and Activator of Transcription 3 (STAT3) (AID 2282963). The settings on record: HepG2, Attagene cis-factorial STAT3 reporter transcription; actives raise or lower the signal. An outline of the steps:
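After a 24 h compound incubation, total RNA from MRTU-transfected HepG2 cells was converted to cDNA and reporter sequences PCR-amplified, labelled and profiled by capillary electrophoresis. Gain and loss of signal were referenced to DMSO.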

Assay [19] is described as follows: ATG_TA_CIS: Attagene CIS-FACTORIAL HepG2 Assay for human TA Basal Promoter (AID 2282964). The settings on record: HepG2 Attagene CIS-factorial TA basal promoter reporter; actives raise or lower the signal. In outline:
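Cis-factorial format in HepG2: reporters report endogenous factors, not chimeric Gal4 fusions. After 24 h treatment, reporter transcripts were measured by RT-PCR-capillary electrophoresis fluorescence, analysed bidirectionally versus DMSO.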

Assay [20] is described as follows: ATG_GRE_CIS: Attagene CIS-FACTORIAL HepG2 Assay for human Glucocorticoid Response Elements (GRE) (AID 2282947). To be noted: HepG2 GRE cis-reporter, Attagene multiplex mRNA; actives raise or lower the signal. In outline: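 Assay uses human hepatoma HepG2 cells transfected with cis-promoter reporter units, exposed 24 h. mRNA from reporters detected by RT-PCR plus capillary electrophoresis; DMSO serves as negative control and baseline.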

Sequence of Bile acid receptor (Homo sapiens) (Q96RI1 whole entry, looked up, the tested form may be a part): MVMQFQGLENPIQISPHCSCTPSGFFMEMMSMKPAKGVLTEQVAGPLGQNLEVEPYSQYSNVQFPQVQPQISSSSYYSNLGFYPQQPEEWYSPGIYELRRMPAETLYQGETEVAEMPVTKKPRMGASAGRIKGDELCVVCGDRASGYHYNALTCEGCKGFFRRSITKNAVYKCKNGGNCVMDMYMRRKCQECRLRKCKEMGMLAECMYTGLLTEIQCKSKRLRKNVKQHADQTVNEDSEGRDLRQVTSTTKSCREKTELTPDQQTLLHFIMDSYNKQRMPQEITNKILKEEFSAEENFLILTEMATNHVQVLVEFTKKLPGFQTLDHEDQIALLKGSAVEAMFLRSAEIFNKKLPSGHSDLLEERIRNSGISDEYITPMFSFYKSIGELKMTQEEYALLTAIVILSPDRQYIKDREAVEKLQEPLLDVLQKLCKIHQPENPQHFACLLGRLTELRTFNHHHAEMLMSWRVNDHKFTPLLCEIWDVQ
Sequence of Transcription factor Sp1 (Homo sapiens) (P08047 whole entry, looked up): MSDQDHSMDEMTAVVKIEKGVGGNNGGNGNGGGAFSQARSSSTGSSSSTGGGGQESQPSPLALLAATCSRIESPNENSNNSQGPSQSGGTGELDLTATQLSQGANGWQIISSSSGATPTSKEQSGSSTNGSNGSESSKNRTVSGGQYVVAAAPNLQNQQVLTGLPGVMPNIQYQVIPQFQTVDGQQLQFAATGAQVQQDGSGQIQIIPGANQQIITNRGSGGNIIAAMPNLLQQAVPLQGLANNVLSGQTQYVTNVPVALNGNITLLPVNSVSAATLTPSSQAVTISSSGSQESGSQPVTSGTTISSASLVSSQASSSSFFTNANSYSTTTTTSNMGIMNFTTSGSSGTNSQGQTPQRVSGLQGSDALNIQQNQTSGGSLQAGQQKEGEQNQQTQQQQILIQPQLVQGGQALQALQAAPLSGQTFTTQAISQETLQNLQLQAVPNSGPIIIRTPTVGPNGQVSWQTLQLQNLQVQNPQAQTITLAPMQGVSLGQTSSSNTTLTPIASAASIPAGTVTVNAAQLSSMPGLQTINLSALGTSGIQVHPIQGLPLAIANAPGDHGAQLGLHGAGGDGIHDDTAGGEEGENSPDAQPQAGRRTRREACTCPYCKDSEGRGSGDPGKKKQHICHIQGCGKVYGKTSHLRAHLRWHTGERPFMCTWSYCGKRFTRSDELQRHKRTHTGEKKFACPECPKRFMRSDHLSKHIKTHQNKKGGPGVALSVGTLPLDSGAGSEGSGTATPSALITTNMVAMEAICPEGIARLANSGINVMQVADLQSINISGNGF
Sequence of Signal transducer and activator of transcription 3 (Homo sapiens) (P40763 whole entry, looked up): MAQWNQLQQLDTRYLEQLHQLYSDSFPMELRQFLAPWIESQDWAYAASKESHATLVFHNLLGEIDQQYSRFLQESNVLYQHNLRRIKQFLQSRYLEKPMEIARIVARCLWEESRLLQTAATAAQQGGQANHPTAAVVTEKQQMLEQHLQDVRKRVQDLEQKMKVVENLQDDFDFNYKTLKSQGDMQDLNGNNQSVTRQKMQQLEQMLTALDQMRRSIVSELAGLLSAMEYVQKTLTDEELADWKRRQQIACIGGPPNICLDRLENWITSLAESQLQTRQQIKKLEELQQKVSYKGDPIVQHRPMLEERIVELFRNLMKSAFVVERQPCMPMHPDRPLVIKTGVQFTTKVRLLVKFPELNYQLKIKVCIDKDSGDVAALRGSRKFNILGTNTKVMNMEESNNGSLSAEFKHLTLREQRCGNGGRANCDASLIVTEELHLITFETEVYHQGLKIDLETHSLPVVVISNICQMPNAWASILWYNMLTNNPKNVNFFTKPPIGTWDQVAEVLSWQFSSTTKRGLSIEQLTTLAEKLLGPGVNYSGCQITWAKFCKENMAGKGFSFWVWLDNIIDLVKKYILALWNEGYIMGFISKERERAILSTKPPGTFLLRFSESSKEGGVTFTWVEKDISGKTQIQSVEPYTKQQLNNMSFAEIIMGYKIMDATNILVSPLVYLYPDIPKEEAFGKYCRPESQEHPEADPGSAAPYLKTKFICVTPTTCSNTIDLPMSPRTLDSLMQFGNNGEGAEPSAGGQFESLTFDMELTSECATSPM
Sequence of Heat shock factor protein 1 (Homo sapiens) (Q00613 whole entry, looked up): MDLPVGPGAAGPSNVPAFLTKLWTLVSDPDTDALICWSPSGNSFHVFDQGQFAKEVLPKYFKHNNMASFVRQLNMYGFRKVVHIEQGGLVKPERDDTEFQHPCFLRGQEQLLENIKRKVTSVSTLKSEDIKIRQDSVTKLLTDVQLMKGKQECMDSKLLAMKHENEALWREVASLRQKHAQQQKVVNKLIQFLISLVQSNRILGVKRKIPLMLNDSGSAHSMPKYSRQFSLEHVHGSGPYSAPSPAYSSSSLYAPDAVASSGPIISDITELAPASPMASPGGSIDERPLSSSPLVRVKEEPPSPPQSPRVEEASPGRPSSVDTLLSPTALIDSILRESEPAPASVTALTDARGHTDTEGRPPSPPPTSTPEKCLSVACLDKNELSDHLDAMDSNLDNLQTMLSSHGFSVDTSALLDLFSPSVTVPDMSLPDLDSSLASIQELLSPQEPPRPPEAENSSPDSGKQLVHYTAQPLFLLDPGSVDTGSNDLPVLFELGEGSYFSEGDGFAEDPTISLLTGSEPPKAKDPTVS
Sequence of Hypoxia-inducible factor 1-alpha (Homo sapiens) (Q16665 whole entry, looked up, the tested form may be a part): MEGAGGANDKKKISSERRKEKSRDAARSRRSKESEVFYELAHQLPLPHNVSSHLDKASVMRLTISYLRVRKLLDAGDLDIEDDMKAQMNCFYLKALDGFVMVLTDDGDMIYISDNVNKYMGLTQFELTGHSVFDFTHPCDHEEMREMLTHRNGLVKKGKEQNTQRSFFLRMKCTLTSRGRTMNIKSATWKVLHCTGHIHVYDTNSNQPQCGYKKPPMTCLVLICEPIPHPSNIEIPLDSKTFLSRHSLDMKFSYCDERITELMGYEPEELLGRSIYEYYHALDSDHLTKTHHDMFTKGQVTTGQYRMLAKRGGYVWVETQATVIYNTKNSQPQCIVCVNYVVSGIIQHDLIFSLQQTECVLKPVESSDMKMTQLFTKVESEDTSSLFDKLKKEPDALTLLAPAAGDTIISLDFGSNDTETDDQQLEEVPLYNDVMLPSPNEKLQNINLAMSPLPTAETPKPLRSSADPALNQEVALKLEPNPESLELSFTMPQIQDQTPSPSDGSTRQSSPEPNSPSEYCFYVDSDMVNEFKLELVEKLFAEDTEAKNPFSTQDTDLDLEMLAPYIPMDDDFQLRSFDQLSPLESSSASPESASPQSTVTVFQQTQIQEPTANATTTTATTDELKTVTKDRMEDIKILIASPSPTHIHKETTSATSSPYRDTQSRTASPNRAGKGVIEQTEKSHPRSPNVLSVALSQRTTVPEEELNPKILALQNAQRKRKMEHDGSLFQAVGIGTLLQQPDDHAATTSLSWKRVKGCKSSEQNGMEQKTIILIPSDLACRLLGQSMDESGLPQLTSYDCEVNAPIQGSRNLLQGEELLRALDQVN
Sequence of Hepatocyte nuclear factor 6 (Homo sapiens) (Q9UBC0 whole entry, looked up): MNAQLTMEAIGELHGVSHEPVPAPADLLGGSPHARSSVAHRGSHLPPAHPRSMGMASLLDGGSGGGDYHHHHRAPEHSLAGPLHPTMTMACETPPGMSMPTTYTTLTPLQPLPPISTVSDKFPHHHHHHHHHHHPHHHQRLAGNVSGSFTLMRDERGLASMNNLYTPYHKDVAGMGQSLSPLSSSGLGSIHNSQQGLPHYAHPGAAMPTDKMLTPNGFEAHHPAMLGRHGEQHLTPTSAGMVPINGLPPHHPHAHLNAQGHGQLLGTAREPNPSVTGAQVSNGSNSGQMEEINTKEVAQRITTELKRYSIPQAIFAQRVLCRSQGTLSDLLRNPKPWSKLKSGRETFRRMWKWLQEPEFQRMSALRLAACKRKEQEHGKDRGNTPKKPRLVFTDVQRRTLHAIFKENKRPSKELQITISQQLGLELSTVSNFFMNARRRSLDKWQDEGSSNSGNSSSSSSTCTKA

For the compound `O=C(O)Cc1ccccc1Nc1c(Cl)cccc1Cl`, the outcome in [1], in [2], in assay [3], in assay [4], in assay [5] and in assay [6] was inactive. Moreover, the compound was classed as inactive in assay [7], in assay [8], in [9], in assay [10], in assay [11] and in [13]. In addition, the result in assay [14], in assay [15], in assay [16], in [17], in assay [18] and in [19] was inactive. Moreover, the AC50 in assay [12] was 25.8 µM (active).

Regarding `Nc1nc(N)c2nc(CNc3ccc(C(=O)N[C@@H](CCC(=O)O)C(=O)O)cc3)cnc2n1`, the compound was classed as inactive in assay [1], in assay [2], in assay [20], in assay [3], in [4] and in assay [5]. The compound was called inactive in assay [7], in assay [8], in assay [9], in assay [10], in assay [11] and in [12]. The compound was called inactive in assay [14], in assay [15], in assay [16], in assay [17], in [18] and in [19].

For the compound `O=c1[nH]cc(F)c(=O)[nH]1`, the compound was called inactive in [1], in [2], in assay [20], in assay [3], in assay [4] and in [5]. For the same compound, the compound was classed as inactive in [8], in assay [9], in assay [11], in [13], in assay [14] and in assay [15]. In addition, the result in [16], in [18] and in assay [19] was inactive. Besides, the AC50 in [17] was 18.3 µM (active).

Take `Cc1c(C(=O)O)c(O)cc2c1C(=O)c1c(O)c([C@@H]3O[C@H](CO)[C@@H](O)[C@H](O)[C@H]3O)c(O)c(O)c1C2=O`: the compound was called inactive in [1], in assay [2], in assay [20], in assay [3], in assay [4] and in assay [5]. Besides, the outcome in assay [6], in assay [9], in [11], in assay [13], in assay [14] and in assay [15] was inactive. Moreover, the compound was classed as inactive in [16], in assay [17], in [18] and in assay [19].
